Calls of active or inactive are those of the source. Calls follow the shape of the dose curve; as a rule, active = well fitted curve in the direction sought with a large enough effect in the repeat runs; inconclusive = weak or mixed curves; inactive = flat fitted curve, though single readings scatter.
assay: qHTS assay to test for compound auto fluorescence at 590 nm (red) in HEK293 cell free culture (AID 720683); conditions: cell-free medium autofluorescence, Ex540/Em590 red; series mostly up to 91.3 µM
From the text: U.S. Tox21 Program National Center for Advancing Translational Sciences [NCATS] NIH Chemical Genomics Center [NCGC] U.S. Environmental Protection Agency [EPA] National Institutes of Environmental Health Sciences [NIEHS] National Toxicology Program [NTP] U.S. Food and Drug Administration [FDA] Tox21 Assay Overview: Compound auto fluorescence often interferes with screening of the compound library against various biological targets and signaling pathways. Some of these compounds may have fluorophoric properties. Such properties may interfere with the assay outputs resulting in false positives and/or negatives. To decrease such complications and ensure the compound activities are relevant in terms of biological response, the Tox21 10K compound library was screened for auto fluorescence. From the fluorophores used as reporter signals in our screening assays, the auto fluorescence equivalencies of compounds against three fluorophores have been evaluated: Triamterene, Fluorescein and Rose Bengal sodium for blue, green and red fluorescence, respectively. The fluorescence intensities were measured using Excitation/Emission wavelengths at 405/460nm, 485/535nm and 540/590nm for blue, green and red labels, respectively. This assay includes the red fluorescence data.
Tox21 Assay Protocol Summary: 5 uL of culture medium (DMEM containing 10% FBS) per well was dispensed into black wall/clear bottom 1536-well plates using a Multidrop Combi Dispenser (ThermoFisher Scientific, Waltham, MA). After 23 nL compound or DMSO vehicle was transferred into assay plate by a pintool work station (Kalypsys, San Diego, CA), fluorescence intensities in the assay plates were measured by an Envision (PerkinElmer, Shelton, CT) plate reader using three labels for measuring blue, green and red fluorescence at […] 460, 535 and 590nm respectively.
% is scaled to controls: 0 for no effect and ±100 for the full control effect.

**Q.** With `C1=Cc2ccccc2C1` as the compound, how does the outcome read?
**A.** inactive

**Q.** Which outcome does the source give for `CN1CCN(C2=Nc3cc(Cl)ccc3Nc3ccccc32)CC1` here?
**A.** inactive

**Q.** Which outcome does the source give for `CNCC[C@@H](Oc1ccccc1C)c1ccccc1` here?
**A.** inactive

**Q.** Which outcome does the source give for `CN(c1nccc(=O)[nH]1)C1CCN(c2nc3ccccc3n2Cc2ccc(F)cc2)CC1` here?
**A.** inactive

**Q.** With `O=C(Nc1ccccc1)OCC(CN1CCCCC1)OC(=O)Nc1ccccc1` (stereo not given) as the compound, how does the fluorescence, % of fluorescent control read?
**A.** 0.0296% [at 18.6 µM] (inactive)

**Q.** With `CCCCCOC(=O)c1ccc(O)cc1` as the compound, how does the outcome read?
**A.** inactive

**Q.** With `CCCc1ccccc1` as the compound, how does the outcome read?
**A.** inactive

**Q.** With `C[C@@H](C1=C(CCN(C)C)Cc2ccccc21)c1ccccn1` as the compound, how does the outcome read?
**A.** inactive

**Q.** Which outcome does the source give for `C=CC(=O)OCC(C)OCC(C)OCC(C)OC(=O)C=C` (stereo not given) here?
**A.** inactive

**Q.** Which outcome does the source give for `CCCCCCCCCC=O` here?
**A.** inactive

**Q.** For `CCCCOC(O)CC` (stereo not given), which outcome is on record?
**A.** inactive

**Q.** Which outcome does the source give for `CC(O)C1CCCCC1` (stereo not given) here?
**A.** inactive

**Q.** For `NC1CCN(c2nc3c(cc2F)c(=O)c(C(=O)O)cn3-c2ccc(F)cc2F)C1` (stereo not given), which outcome is on record?
**A.** inactive

**Q.** With `CC1CCc2cc(F)cc3c(=O)c(C(=O)O)cn1c23` (stereo not given) as the compound, how does the outcome read?
**A.** inactive

**Q.** Which outcome does the source give for `CC(C)CC=O` here?
**A.** inactive

**Q.** Which fluorescence, % of fluorescent control does the source give for `CN1CCC(OC(c2ccccc2)c2ccccc2)CC1` here?
**A.** 0.167% [at 18.6 µM] (inactive)

**Q.** With `O=C(O)C(c1ccc(Cl)cc1)c1ccc(Cl)cc1` as the compound, how does the outcome read?
**A.** inactive

**Q.** Which outcome does the source give for `Nc1cnn([C@@H]2O[C@H](CO)[C@@H](O)[C@H]2O)c(=O)n1` here?
**A.** inactive

**Q.** Which outcome does the source give for `CC1(C)CCC(C)(C)c2cc(NC(=O)c3ccc(C(=O)O)cc3)ccc21` here?
**A.** inactive

**Q.** With `CCCCCCc1ccc(N)cc1` as the compound, how does the outcome read?
**A.** inactive

**Q.** For `CCCC(=O)OCC`, which outcome is on record?
**A.** inactive

**Q.** With `CCOc1nc2cccc(C(=O)O)c2n1Cc1ccc(-c2ccccc2-c2nn[nH]n2)cc1` as the compound, how does the outcome read?
**A.** inactive

**Q.** With `CCCCCC/C=C/C=O` as the compound, how does the outcome read?
**A.** inactive

**Q.** Which fluorescence, % of fluorescent control does the source give for `CCN(CC)C(C)CN1c2ccccc2Sc2ccccc21` (stereo not given) here?
**A.** -0.0816% [at 18.6 µM] (inactive)

**Q.** With `O=C(c1ccc(O)cc1)c1ccc(O)cc1` as the compound, how does the outcome read?
**A.** inactive

**Q.** For `CC(C)(C)c1ccc(OCC2CO2)cc1` (stereo not given), which outcome is on record?
**A.** inactive

**Q.** With `COc1ccc(OC)c(OC)c1` as the compound, how does the outcome read?
**A.** inactive

**Q.** For `CC(=O)c1c(C)c([N+](=O)[O-])c(C(C)(C)C)c([N+](=O)[O-])c1C`, which outcome is on record?
**A.** inactive

**Q.** For `CC(=O)O[C@H]1C[C@@H]2CC[C@@H]3[C@H](CC[C@@]4(C)[C@H]3C[C@H]([N+]3(C)CCCCC3)[C@@H]4OC(C)=O)[C@@]2(C)C[C@@H]1N1CCCCC1`, which outcome is on record?
**A.** inactive

**Q.** For `Nc1nc(N)c2nc(CNc3ccc(C(=O)N[C@@H](CCC(=O)O)C(=O)O)cc3)cnc2n1`, which outcome is on record?
**A.** inactive

**Q.** For `O=c1c2ccccc2nnn1CCl`, which outcome is on record?
**A.** inactive

**Q.** Which outcome does the source give for `O=CNc1ccccc1` here?
**A.** inactive

**Q.** Which outcome does the source give for `N#Cc1c(F)cccc1F` here?
**A.** inactive

**Q.** With `CC(C)c1cccc(C(C)C)c1NC(=O)NS(=O)(=O)c1cc(C(C)(C)O)co1` as the compound, how does the outcome read?
**A.** inactive

**Q.** Which outcome does the source give for `O=C1CCCCCO1` here?
**A.** inactive

**Q.** With `O=C(Cl)c1c(Cl)cccc1Cl` as the compound, how does the outcome read?
**A.** inactive

**Q.** For `Oc1ccc(O)c2c(O)cccc12`, which outcome is on record?
**A.** inactive

**Q.** With `COC(Cc1ccccc1)OC` as the compound, how does the outcome read?
**A.** inactive

**Q.** With `O=C1c2cccc(O)c2C(=O)c2c(O)cc(CO)cc21` as the compound, how does the outcome read?
**A.** inactive

**Q.** With `Cc1cc(O)ccc1N` as the compound, how does the outcome read?
**A.** inactive

Reference: PubChem BioAssay (Tox21)
